Inconclusive results are not listed. A structure can be active in one record and inactive in another. Calls of active or inactive are those of the source. The calls were made as follows: active = hit-call score of the fitted dose curve at least 0.9, where 1 is the maximum; inconclusive = response in the unintended direction; inactive = score below 0.9.
Test: CCTE_Mundy_HCI_iCellGluta_NOG_NeuriteLength: CCTE's Neurite Outgrowth Assay in iCellGluta cells for Neurite Length, Mundy Lab (AID 2284318)
Method: CCTE_Mundy_HCI_iCellGluta_NOG is a multiplexed, cell-based-readout assay that uses iCell GlutaNeurons from FUJIFILM Cellular Dynamics, Inc. (FCDI), human glutamatergic enriched neurons derived from induced pluripotent stem (iPS) cells, with measurements taken at 50.33 hours after chemical dosing in a microplate: 96-well plate.CCTE_Mundy_HCI_iCellGluta_NOG_NeuriteLength is one of four components of the CCTE_Mundy_HCI_iCellGluta_NOG assay. It measures neurite outgrowth related to neurite length using High Content Imaging of fluorescently labelled markers.Data from the assay component CCTE_Mundy_HCI_iCellGluta_NOG_NeuriteLength was analyzed at the endpoint CCTE_Mundy_HCI_iCellGluta_NOG_NeuriteLength in the positive analysis fitting direction relative to DMSO as the negative control and baseline of activity. Using a type of morphology reporter, loss-of-signal activity can be used to understand developmental effects.
Exposure starts 2 hours post-plating by adding 10 ul of the working solution to 90 ul of media in the wells for a 1/10 dilution. Forty-eight hours after chemical treatment cells are fixed by direct addition of 100 ul of warm (37C) Dulbecco's phosphate buffered saline (DPBS) fixative solution containing 8% paraformaldehyde, 8% sucrose, and 0.1% of 3 mg/ml Hoechst 33342 into each well. Primary antibodies are prepared by dilution in Immunocytochemical Staining Buffer (ISB), 10X Dulbecco's PBS, 0.1% Saponin, 5% Bovine Serum Albumin, 0.5% NaN3 (Sodium Azide) and betaIII-tubulin (rabbit anti-betaIII-tubulin, 1:800) followed by Alexa Fluor-488 secondary (1:500) to label neuronal cell bodies and neurites. A Cellomics ArrayScan VTi HCS Reader is used for automated image acquisition and analysis of neurite outgrowth.

Structure (SMILES)	outcome	AC50
CS(=O)(=O)c1cc(C(F)(F)F)ccc1C(=O)c1cnoc1C1CC1	inactive	–
CCSC(=O)N1CCCCCC1	inactive	–
COP(=S)(OC)SCn1nnc2ccccc2c1=O	–	21.9 µM (active)
CO/N=C(/C1=NOCCO1)c1ccccc1Oc1ncnc(Oc2ccccc2Cl)c1F	–	9.92 µM (active)
N#CN=C1SCCN1Cc1ccc(Cl)nc1	inactive	–
O=C(Nc1ccccc1-c1ccc(Cl)cc1)c1cccnc1Cl	inactive	23.7 µM (active)
CS(=O)(=O)c1ccc(C(=O)C2C(=O)CCCC2=O)c([N+](=O)[O-])c1	inactive	–
CCNC(=O)NC(=O)C(C#N)=NOC	inactive	–
CC(C)(C)C(=O)C(Oc1ccc(Cl)cc1)n1cncn1 (stereo unspecified)	inactive	–
CNC(=O)Oc1cccc2ccccc12	inactive	–
COC(=O)N(C(=O)N1CO[C@@]2(C(=O)OC)Cc3cc(Cl)ccc3C2=N1)c1ccc(OC(F)(F)F)cc1	inactive	–
C=C(C)CN(CC)c1c([N+](=O)[O-])cc(C(F)(F)F)cc1[N+](=O)[O-]	–	22.1 µM (active)
CC1(C)C(C=C(Cl)Cl)C1C(=O)OC(C#N)c1cccc(Oc2ccccc2)c1 (stereo unspecified)	inactive	–
Cc1c(COC(=O)[C@@H]2[C@H](/C=C(\Cl)C(F)(F)F)C2(C)C)cccc1-c1ccccc1	–	10.8 µM (active)
CN/C(=N\[N+](=O)[O-])NCc1cnc(Cl)s1	inactive	–

Source: PubChem BioAssay (EPA / NIEHS)
